Experimental findings from PubChem BioAssay (NCI) are described below.

“And” between values parts separate entries of the source, which are not always exact repeats. Identical values can stand only once. About 79,000 compounds went through this panel and 15% of them were active in at least one assay; those are over-represented in the sample as a whole. A number with no mark means an inactive call. The source made the active and inactive calls. Rule as the data show it: active = growth inhibition above about 70%; inactive = the rest.

A short description of experiment [1]: NCI Yeast Anticancer Drug Screen. Data for the rad50 strain (AID 155).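 Also: 0% = growth of vehicle-only cultures of the same strain.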 The note with it: S. cerevisiae rad50 strain growth inhibition, hits give high values. The method, boiled down: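 Compounds were tested on a yeast strain with an engineered DNA damage repair alteration; the reported value is growth inhibition normalised to vehicle treatment.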
Experiment [2] can be described thus: NCI Yeast Anticancer Drug Screen. Data for the mec2-1 strain (AID 157). The note with it: S. cerevisiae mec2-1 strain, hits give high values. The method, boiled down:
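Compounds were applied to mec2-1 yeast cells. Their growth was then compared with that of vehicle-treated cultures to give growth inhibition.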

Experiment [3] can be described thus: NCI Yeast Anticancer Drug Screen. Data for the cln2 rad14 strain (AID 165).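 Also: 0% = growth equal to vehicle treated cultures.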 The settings on record: S. cerevisiae cln2 rad14 strain, hits give high values. In a few lines:
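Strain: cln2 rad14 yeast, altered in cell cycle control and DNA damage repair. Read-out: growth inhibition vs vehicle.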

Experiment [4] in a line: NCI Yeast Anticancer Drug Screen. Data for the bub3 strain (AID 167). The note with it: S. cerevisiae bub3 mutant strain, hits give high values. In a few lines: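 Growth of a checkpoint-deficient yeast mutant is measured after compound exposure. Values represent inhibition relative to vehicle.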
Experiment [5] can be described thus: NCI Yeast Anticancer Drug Screen. Data for the mlh1 rad18 strain (AID 175). The settings on record: S. cerevisiae mlh1 rad18 strain growth inhibition, hits give high values. The method, boiled down: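 A repair-deficient yeast strain is exposed to test compound, and growth is scored relative to vehicle-treated controls.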
The nature of experiment [6]: NCI Yeast Anticancer Drug Screen. Data for the sgs1 mgt1 strain (AID 161).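 Also: 0% = growth of cultures given vehicle only.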 The settings on record: S. cerevisiae sgs1 mgt1 strain, hits give high values. In a few lines:
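This yeast growth screen uses a strain with defined DNA-repair lesions; compound-treated growth is compared with vehicle-treated growth.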

Where [7] appears, read: at 5.0 µM (retest, dose inferred, filed as 0.5).
Setting [8] is: at 50.0 µM (retest, dose inferred, filed as 5.0).

With `O=C/C(Br)=C\c1ccccc1`, the growth inhibition in experiment [1] (setting [7]) was 36%; in experiment [1] (setting [8]), 99% (active); in experiment [1] (at 50.0 µM), 55.2%; in experiment [2] (setting [7]), 20%; in experiment [2] (setting [8]) it was 99% (active); in experiment [2] (at 50.0 µM), 99.2% (active). Moreover, the growth inhibition in experiment [3] (setting [7]) was 12%; in experiment [3] (setting [8]), 99% (active); in experiment [3] (at 50.0 µM) it was 98.4% (active); in experiment [4] (setting [7]), 26%; in experiment [4] (setting [8]) it was 99% (active); in experiment [4] (at 50.0 µM), 48.4%. Moreover, the growth inhibition was 16% in experiment [5] (setting [7]), 99% (active) in experiment [5] (setting [8]) and 7.45% in experiment [5] (at 50.0 µM).
As to `O=C1c2ccccc2/C=C\C(c2ccccc2)=N/N1c1ccccc1Cl`, the growth inhibition in experiment [1] (setting [7]) was 7%; in experiment [1] (setting [8]) it was 52%; in experiment [1] (at 50.0 µM) it was 84.8% (active); in experiment [2] (setting [7]) it was 0%; in experiment [2] (setting [8]), 69%; in experiment [2] (at 50.0 µM) it was 83.5% (active). Moreover, the growth inhibition in experiment [3] (setting [7]) is -2%; in experiment [3] (setting [8]), 37%; in experiment [3] (at 50.0 µM) it was 60.2%; in experiment [4] (setting [7]), -4%; in experiment [4] (setting [8]) it was 52%; in experiment [4] (at 50.0 µM), 85.2% (active). Moreover, the growth inhibition in experiment [5] (setting [7]) was 7%; in experiment [5] (setting [8]) it was 48%; in experiment [5] (at 50.0 µM), 84.7% (active).
Consider `C[n+]1c2ccccc2cc2[nH]c3ccccc3c21`, for which the growth inhibition in experiment [1] (setting [7]) is 84% (active); in experiment [1] (setting [8]), 93% (active); in experiment [1] (at 50.0 µM) it was 74% (active); in experiment [6] (setting [7]), 89% (active); in experiment [6] (setting [8]) it was 98% (active); in experiment [6] (at 50.0 µM), 79.7% (active). Further, the growth inhibition in experiment [3] (setting [7]) was 63%; in experiment [3] (setting [8]) it was 75% (active); in experiment [3] (at 50.0 µM) it was 64.8%; in experiment [4] (setting [7]), 84% (active); in experiment [4] (setting [8]), 84% (active); in experiment [4] (at 50.0 µM), 72.7% (active). The growth inhibition in experiment [5] (setting [7]) was 90% (active); in experiment [5] (setting [8]) it was 97% (active); in experiment [5] (at 50.0 µM), 77.3% (active).
`CC(=O)CCC(Br)(CCC(Br)(CCC(C)=O)[N+](=O)[O-])[N+](=O)[O-]` (stereo unspecified): the growth inhibition is 0% in experiment [1] (setting [7]); 13% in experiment [1] (setting [8]); 95.2% (active) in experiment [1] (at 50.0 µM); 8% in experiment [2] (setting [7]); 14% in experiment [2] (setting [8]); 90.5% (active) in experiment [2] (at 50.0 µM). Moreover, the growth inhibition in experiment [3] (setting [7]) was 15%; in experiment [3] (setting [8]), 29%; in experiment [3] (at 50.0 µM), 91.5% (active); in experiment [4] (setting [7]), 11%; in experiment [4] (setting [8]), 28%; in experiment [4] (at 50.0 µM), 79% (active). Moreover, the growth inhibition in experiment [5] (setting [7]) was 12%; in experiment [5] (setting [8]), 22%; in experiment [5] (at 50.0 µM), 98.3% (active).
For `O=C(O)c1ccccc1C(c1ccccc1)c1ccccc1`, the growth inhibition is 15% in experiment [1] (setting [7]); 62% in experiment [1] (setting [8]); 44.4% in experiment [1] (at 50.0 µM); 26% in experiment [6] (setting [7]); 71% (active) in experiment [6] (setting [8]); 85.8% (active) in experiment [6] (at 50.0 µM). Further, the growth inhibition was 13% in experiment [3] (setting [7]); 84% (active) in experiment [3] (setting [8]); 74.3% (active) in experiment [3] (at 50.0 µM); 25% in experiment [4] (setting [7]); 79% (active) in experiment [4] (setting [8]); 75.3% (active) in experiment [4] (at 50.0 µM). Also, the growth inhibition was 6% in experiment [5] (setting [7]), 84% (active) in experiment [5] (setting [8]) and 67% in experiment [5] (at 50.0 µM).
For the compound `O=[N+]([O-])c1ccc2c(c1)Cc1cc(Cl)ccc1-2`, the growth inhibition in experiment [1] (setting [7]) is 7%; in experiment [1] (setting [8]), 6%; in experiment [1] (at 50.0 µM) it was 14.1%; in experiment [2] (setting [7]) it was 2%; in experiment [2] (setting [8]), 5%; in experiment [2] (at 50.0 µM), -13.9%. Besides, the growth inhibition was 1% in experiment [6] (setting [7]); -2% in experiment [6] (setting [8]); -11.4% in experiment [6] (at 50.0 µM); 4% in experiment [4] (setting [7]); 7% in experiment [4] (setting [8]); -14.3% in experiment [4] (at 50.0 µM). Besides, the values for the growth inhibition in experiment [5] (setting [7]), in experiment [5] (setting [8]) and in experiment [5] (at 50.0 µM) were 6%, 5% and 46.1%, respectively.
As for `O=S(=O)(c1ccc2c(c1)CCCN2)N1CCC[C@H]2CCCC[C@@H]21`, the growth inhibition in experiment [1] (setting [7]) is 7%; in experiment [1] (setting [8]), 94% (active); in experiment [1] (at 50.0 µM) it was 95.3% (active); in experiment [6] (setting [7]), 0%; in experiment [6] (setting [8]) it was 95% (active); in experiment [6] (at 50.0 µM), 97.1% (active). Further, the growth inhibition in experiment [3] (setting [7]) is 32%; in experiment [3] (setting [8]) it was 94% (active); in experiment [3] (at 50.0 µM), 95.5% (active); in experiment [4] (setting [7]), 14%; in experiment [4] (setting [8]), 96% (active); in experiment [4] (at 50.0 µM), 98.2% (active). Further, the growth inhibition in experiment [5] (setting [7]) is 11%; in experiment [5] (setting [8]) it was 93% (active); in experiment [5] (at 50.0 µM), 95% (active).
For the compound `NC(CC(=O)O)c1ccccc1` (stereo unspecified), the growth inhibition was 6.2% and -0.2% and -0.5% in experiment [1] (at 50.0 µM); 8.8% and -3.45% and -4.3% in experiment [2] (at 50.0 µM); -5.95% and 2.35% and -0.05% in experiment [6] (at 50.0 µM); 14.2% and -33.1% and -4.9% in experiment [3] (at 50.0 µM); -12.7% and -10.4% and -18.2% in experiment [4] (at 50.0 µM); -8.9% and 9.75% and -24.9% in experiment [5] (at 50.0 µM).
`O=[N+]([O-])c1ccc(C=NC2CCCCC2)c([N+](=O)[O-])c1`: the growth inhibition was 0% in experiment [1] (setting [7]); 46% in experiment [1] (setting [8]); 41% in experiment [1] (at 50.0 µM); -1% in experiment [2] (setting [7]); 54% in experiment [2] (setting [8]); 46% in experiment [2] (at 50.0 µM). The growth inhibition in experiment [6] (setting [7]) was 2%; in experiment [6] (setting [8]), 69%; in experiment [6] (at 50.0 µM), 59.5%; in experiment [4] (setting [7]) it was 20%; in experiment [4] (setting [8]) it was 83% (active); in experiment [4] (at 50.0 µM), 55.5%. The growth inhibition in experiment [5] (setting [7]) is -5%; in experiment [5] (setting [8]), 85% (active); in experiment [5] (at 50.0 µM), 73.3% (active).
On to `CCCCCCCCCCCCCCCC1C(N)C(=O)N(C)N1C` (stereo unspecified), for which the growth inhibition was -33% in experiment [1] (setting [7]); 96% (active) in experiment [1] (setting [8]); 89.7% (active) in experiment [1] (at 50.0 µM); -25% in experiment [2] (setting [7]); 97% (active) in experiment [2] (setting [8]); 91.2% (active) in experiment [2] (at 50.0 µM). In addition, the growth inhibition was -30% in experiment [3] (setting [7]); 94% (active) in experiment [3] (setting [8]); 88% (active) in experiment [3] (at 50.0 µM); -51% in experiment [4] (setting [7]); 95% (active) in experiment [4] (setting [8]); 89.5% (active) in experiment [4] (at 50.0 µM). Further, the values for the growth inhibition in experiment [5] (setting [7]), in experiment [5] (setting [8]) and in experiment [5] (at 50.0 µM) were -43%, 95% (active) and 90.4% (active), respectively.
